# Laboratory results taken from PubChem BioAssay AID624305 (National Center for Advancing Translational Sciences (NCATS), 2012).
# Results filed as inconclusive are left out. Activity calls are given as the source filed them. The call rests on the fitted dose curve; in most records, active means well fitted activation curve with a large enough effect; inconclusive means small, poorly fitted or top-dose-only effect; inactive means no such curve, though single readings can be large or run the other way.
# Test: qHTS assay for re-activators of p53 using a Luc reporter: Hit Validation; further: nearly all actives have a fitted effect of over 75% in size; on activation: 0% is about no effect
# Conditions: p53-responsive luciferase reporter cells, luminescence, H1299 line expressing heat-sensitive Ala138Val p53; series mostly up to 46.1 µM; activation: at the top concentration
# Method in brief: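 H1299 (p53-null) cells stably carrying p53-A138V and a BP100-luciferase reporter, 1000 cells/well, treated 24 h at 37 deg C. Compounds at several concentrations, 1:5 dilution; nocodazole control; luminescence read after 10 min with detection reagent.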
# Potency means the concentration at half of the fitted maximal effect.
Compound,Potency,activation
CN(/N=C/c1ccc2c(c1)OCO2)c1ccccc1,14.6 µM (active),–
O=C1NC(c2ccc(Br)cc2)=N/C1=C/c1ccco1,0.58 µM (active),–
COc1ccc2cc(C3(C)NC(=O)N(CC(=O)Nc4c(C)n(C)n(-c5ccccc5)c4=O)C3=O)ccc2c1 (stereo not drawn),–,-22.9% (inactive)
Cc1occc1C(=O)NN=C1C2CC3CC(C2)CC1C3,–,40.1% (inactive)
C(=C\c1nc(-c2ccccc2)no1)/c1ccccc1,2.31 µM (active),–
N#C/C(=C/c1cccnc1)c1ccccc1,–,-12% (inactive)
CC(=O)c1cccc(NC(=O)c2sc(Cl)nc2C)c1,–,7.29% (inactive)
COc1cccc(C(=O)c2sc(NC(C)C)nc2N)c1,–,25.6% [at 9.22 µM] (inactive)
COCCn1c(C)cc(C(=O)CSc2nc3ccccc3s2)c1C,–,130% [at 9.22 µM] (inactive)
CCOCC(=O)Nc1nc2ccc(OCC)cc2s1,16.4 µM (active),–
NS(=O)(=O)c1ccc(CCNCc2cccnc2)cc1,–,-16.7% (inactive)
CN(C)c1ccc(NC(=O)CCCc2ccccc2)cc1,1.46 µM (active),–
CCN1CCc2c(sc(NC(=O)c3ccc(S(=O)(=O)N4CCCC4)cc3)c2C(=O)NC)C1,–,8.85% (inactive)
Cc1cc(C)nc(CC(N)=O)n1,–,-13% (inactive)
C=C[C@@H]1c2cc(C)ccc2N(S(=O)(=O)c2ccc(C)cc2)[C@H](c2ccccc2C(F)(F)F)C1(C#N)C#N,–,-29.7% (inactive)
O=C(Nc1ccccc1Oc1ccccc1)c1cc([N+](=O)[O-])ccc1Cl,–,-29.2% (inactive)
CC(C)(C)c1ccc(/C=N/Nc2ccc(C(=O)O)cc2)cc1,–,-5.73% (inactive)
COc1ccc2nc(NC(=O)Nc3ccccc3OC)sc2c1,9.2 µM (active),–
N#Cc1nc(COc2ccccc2)oc1N1CCOCC1,–,-9.38% (inactive)

Compound,Potency,activation
O=C(C1CCCN1S(=O)(=O)c1ccc(Cl)cc1)N1CCOCC1 (stereo not drawn),–,-4.17% (inactive)
COc1cc(NC(=O)CN2CCCCC2)c(C)cc1[N+](=O)[O-],–,9.16% [at 9.22 µM] (inactive)
O=C(Cc1ccccc1)NCc1ccc(F)cc1,–,34.4% (inactive)
O=C(COc1ccc(F)cc1Cl)NC1CCCCCC1,7.31 µM (active),–
NNc1nc(NCc2ccccc2)nc(N2CCOCC2)n1,–,-7.29% (inactive)
Cc1nonc1NCn1nnc2ccccc21,–,7.94% [at 9.22 µM] (inactive)
Nc1nc2ccc(N3CCOCC3)cc2s1,–,34.4% (inactive)
O=C(CCc1nc(-c2ccccc2F)no1)NC1CCCCCC1,–,-13.5% (inactive)
O=C(NNC(=S)NC1CCCCC1)c1cccs1,–,0% (inactive)
COc1cc(CNC2CCCCCCC2)c(Br)cc1OCCO,–,26% (inactive)
Cn1c(Cc2cccs2)nnc1SCc1nc2ccccc2[nH]1,–,6.77% (inactive)
O=C(O)CCCC(=O)NCCc1ccncc1,–,-83.3% (inactive)
CC(=O)NC1=C(Nc2ccc(N(C)C)cc2)C(=O)c2ccccc2C1=O,9.2 µM (active),–
Cc1ccc(C(=O)Nc2nnc(SCC(=O)N3CCCc4ccccc43)s2)cc1,–,-3.65% (inactive)
Cc1ccc(NC(=O)/C=C/c2ccc([N+](=O)[O-])s2)c(C)c1,2.91 µM (active),–
Cc1cc(/C=N/Nc2ncnc(N)c2[N+](=O)[O-])c(C)n1-c1ccccc1,0.092 µM (active),–
CC(=O)N/C(=C/c1ccc2c(c1)OCO2)C(=O)Nc1ccccc1,–,2.08% (inactive)
COc1ccc(N(C(=O)Nc2ccc(Cl)cc2)C2=NCCC2)cc1,–,30.2% (inactive)
N#CC(c1ccccc1)C1CCN(Cc2ccccc2)CC1 (stereo not drawn),–,-1.04% (inactive)
